# From a collection of fitness landscapes (doi:10.1016/j.celrep.2020.107928)
# Whole data set: some 81,000 sequences, median “one-hybrid fitness for binding NBS DNA” near -0.1, cut for the highest 2% near 0.36. Many of the other results were omitted from the sample, so the highest values are more common in it than they were.
# B1: Caulobacter ParB omega fusion; a variant is named by its letters at X, in order, B8GW30 (parent)
# chain: MESVVVGEPGMSEGRRGLGRGLSALLGEVDAAPAQAPGEQLGGSREAPIEILQRNPDQPRRTFREEDLEDLSNSIREKGVLQPILVRPSPDTAGEYQIVAGERAWRAAQRAGLKTVPIMVRELDDLAVLEIGIIENVQRADLNVLEEALSYKVLMEKFERTQENIAQTIGKSXSHVANXMRLLXLPDEVQSYLVSGELTAXHARAIAAAADPVALAKQIIEGGLSVRETEALARKAPNLSAGKSKGGRPPRVKDTDTQALESDLSSVLGLDVSIDHRGSTGTLTITYATLEQLDDLCNRLTRGI
# Variants of: B1
# Test: one-hybrid fitness for binding NBS DNA (the Noc-binding site; scaled: cognate 1, non-cognate 0); higher = stronger binding
# Details: with NBS DNA site
# Method in brief: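 In E. coli USO, a HIS3 reporter with its site placed 19 bp from the promoter was used to select Caulobacter ParB variants randomised at four specificity codons. Growth lasted 48 hours at 37°C on histidine-free M9 containing 0.1 mM IPTG and 5 mM 3-AT. Fitness was taken as the log change in variant-to-wild-type read ratio from Illumina sequencing of pre- and post-selection plasmids, rescaled between the non-cognate and cognate sites.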
row,Variant,one-hybrid fitness for binding NBS DNA
1,FLTY,≤ 0.2
2,KTPC,≤ 0.2
3,PLQH,≤ 0.2
4,TATP,≤ 0.2
5,MRTF,≤ 0.2
6,QQHM,≤ 0.2
7,QQGM,0.202
8,QQGT,0.475
9,QQHC,≤ 0.2
10,QQYT,0.473
11,QQQY,0.247
12,QQQM,≤ 0.2
13,DQYT,≤ 0.2
14,QQGD,≤ 0.2
15,QQHT,0.535
16,QQQT,0.449
17,SAFG,≤ 0.2
18,IKRQ,≤ 0.2
19,STKR,0.254
20,FDSL,≤ 0.2
21,VKGK,≤ 0.2
22,DTSI,≤ 0.2
23,QQCS,0.356
24,QQCT,0.528
25,QQCN,≤ 0.2
26,QQSD,≤ 0.2

row,Variant,one-hybrid fitness for binding NBS DNA
1,QQST,0.516
2,QQSP,≤ 0.2
3,QYKY,0.479
4,QYLT,0.383
5,QYLN,≤ 0.2
6,QYRY,0.486
7,QYVY,≤ 0.2
8,QYGY,≤ 0.2
9,QYKE,0.213
10,QYDY,≤ 0.2
11,QYFY,≤ 0.2
12,QYKN,0.366
13,QYLD,≤ 0.2
14,QYKL,0.246
15,VANF,≤ 0.2
16,NCLY,≤ 0.2
17,QFRV,≤ 0.2
18,SHNY,≤ 0.2
19,QQPF,≤ 0.2
20,TSAQ,≤ 0.2
21,HDDG,≤ 0.2
22,CDFR,≤ 0.2
23,SYFG,≤ 0.2
24,LSYG,≤ 0.2
25,QYWY,≤ 0.2
26,QYCT,0.419

row,Variant,one-hybrid fitness for binding NBS DNA
1,QYWN,≤ 0.2
2,QYKM,0.369
3,QYCG,≤ 0.2
4,QYLM,≤ 0.2
5,QYCY,≤ 0.2
6,QYPM,≤ 0.2
7,QYKH,0.569
8,QYKF,0.229
9,QYWT,0.378
10,QYKG,0.294
11,LVLD,≤ 0.2
12,GKTG,≤ 0.2
13,TVSI,≤ 0.2
14,MEAE,≤ 0.2
15,YPFW,≤ 0.2
16,SPYH,≤ 0.2
17,HDPT,≤ 0.2
18,NGHF,≤ 0.2
19,GEAN,≤ 0.2
20,SSSE,≤ 0.2
21,QYKK,0.398
22,QYHC,≤ 0.2
23,QYSS,0.357
24,QYKT,0.722
25,QYSH,≤ 0.2
26,QYPT,0.255

row,Variant,one-hybrid fitness for binding NBS DNA
1,QYRK,0.36
2,QYHT,0.417
3,QYST,0.413
4,QYYK,≤ 0.2
5,QYVT,0.363
6,QYHQ,≤ 0.2
7,VTAR,≤ 0.2
8,SYLG,≤ 0.2
9,HAQP,≤ 0.2
10,GPML,≤ 0.2
11,SDVP,≤ 0.2
12,IIPF,≤ 0.2
13,PDHK,≤ 0.2
14,MVPA,≤ 0.2
15,MAQR,≤ 0.2
16,QYRT,0.733
17,QYYT,0.352
18,QYAT,0.427
19,QYFT,0.335
20,QYKP,0.232
21,QYYM,≤ 0.2
22,QYDM,≤ 0.2
23,QYKD,0.212
24,QYKS,0.643
25,QYRM,0.394
26,QYIT,0.355

row,Variant,one-hybrid fitness for binding NBS DNA
1,QYAS,0.327
2,SPCH,≤ 0.2
3,YMAS,≤ 0.2
4,ELYR,≤ 0.2
5,YQKG,≤ 0.2
6,QERT,≤ 0.2
7,TNGI,≤ 0.2
8,RKAP,≤ 0.2
9,RKAD,≤ 0.2
10,RKAS,0.597
11,RKFP,≤ 0.2
12,RKFN,≤ 0.2
13,RKFS,0.435
14,EDSG,≤ 0.2
15,VTLK,≤ 0.2
16,ISMT,≤ 0.2
17,SRDR,≤ 0.2
18,QCRN,0.482
19,QSRN,0.374
20,QSYN,≤ 0.2
21,QSDN,≤ 0.2
22,QPRN,≤ 0.2
23,QCYN,≤ 0.2
24,KTCN,≤ 0.2
25,LIAD,≤ 0.2
26,LNLA,≤ 0.2

row,Variant,one-hybrid fitness for binding NBS DNA
1,QQVI,≤ 0.2
2,QQFI,≤ 0.2
3,QQRI,0.383
4,QQDI,≤ 0.2
5,QQKI,0.399
6,QQYI,≤ 0.2
7,ESLH,≤ 0.2
8,QAYH,≤ 0.2
9,QARS,0.644
10,QAYS,0.305
11,QARH,0.529
12,QARN,0.349
13,QAIS,≤ 0.2
14,TNFS,≤ 0.2
15,TAIV,≤ 0.2
16,LTFR,≤ 0.2
17,SLFT,≤ 0.2
18,ITST,≤ 0.2
19,SLTL,≤ 0.2
20,QRNE,0.276
21,QRNF,0.327
22,QRNS,0.716
23,QRDS,0.468
24,QPDS,≤ 0.2
